The values that follow come from PubChem BioAssay (NCATS).

SMILES strings stand for the structures. Inconclusive results are not listed. Calls of active or inactive are those of the source. Calls come from the whole dose curve; as a rule, active = well fitted curve in the direction sought with a large enough effect; inconclusive = small, poorly fitted or top-dose-only effect, or another doubt; inactive = no such curve, though single readings can be large; an effect the other way counts as inactive or inconclusive.

The nature of one test: S16 Schwann cell viability assay (CellTiter-Glo assay) (AID 624031).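 Note: cellular ATP luminescence as a viability measure; plate controls were DMSO-treated cells for no effect and cell-free wells for full effect; nearly all actives have a fitted effect of over 70% in size.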 To be noted: S16 rat Schwann cells viability, 24 h; series mostly up to 57.5 µM; activity change, negative = cytotoxicity: at the top concentration. A digest of the protocol:
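This viability control uses native rat S16 Schwann cells grown in DMEM plus 10% FBS. After a 24 h compound treatment at 37 °C, CellTiter-Glo luminescence reports ATP content, scaled against DMSO-treated and cell-free wells.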
(Cellular ATP, detected with luciferase, serves as a proxy for viable cell number.)
With `CC(=O)[C@]1(O)Cc2c(O)c3c(c(O)c2[C@@H](O[C@H]2C[C@H](N)[C@H](O)[C@H](C)O2)C1)C(=O)c1c(O)cccc1C3=O`, the “activity change, negative = cytotoxicity” value was -6.73% (inactive).
Still for that read-out and setting: next, `Nc1ccc(O)c(C(=O)O)c1`: 9.1% (inactive); `C#C[C@]1(O)CC[C@H]2[C@@H]3CCc4cc(O)ccc4[C@H]3CC[C@@]21C`: -26.1% (inactive).
The same measure, in the same setting: next, `COc1cc(/C=C/C(=O)CC(=O)/C=C/c2ccc(O)c(OC)c2)ccc1O`: -0.909% (inactive).

A further test in a line: S16 Schwann cell PMP22 intronic element firefly luciferase assay (AID 624032).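 For activity change, negative = inhibition: plate controls were DMSO for no effect and PTC124 positive control mean for full effect.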 Note: nearly all actives have a fitted effect of over 30% in size. Note: potency is the fitted concentration of half-maximal effect. Particulars: S16 rat Schwann cells, PMP22 element FLuc, 24 h; series mostly up to 57.5 µM; activity change, negative = inhibition: at the top concentration. A digest of the protocol:
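Luciferase reporter of PMP22 intronic-element expression in stably transfected S16 rat Schwann cells, read by ONE-Glo luminescence after 24 h compound exposure at 37 C. Activity scaled between DMSO (0%) and positive-control PTC124; concentration-effect curves quality-classified.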
`Nc1ccc(O)c(C(=O)O)c1`: the “activity change, negative = inhibition” value is 2.37% (inactive).
On to `C#C[C@]1(O)CC[C@H]2[C@@H]3CCc4cc(O)ccc4[C@H]3CC[C@@]21C`, for which the Potency was 12.8 µM (active).
In the case of `CN(C)c1ccc(C(=C2C=CC(=[N+](C)C)C=C2)c2ccccc2)cc1`, the “activity change, negative = inhibition” value is 32.8% (inactive).
Same read-out and setting: next, `O=C(OCc1ccccc1)c1ccccc1`: -3.15% (inactive); `Cc1nc2ccccc2n1Cc1ccc(Cl)cc1`: -26.2% (inactive).
Turning to `COc1cc(/C=C/C(=O)CC(=O)/C=C/c2ccc(O)c(OC)c2)ccc1O`, the Potency is 20.3 µM (active).
Still for that read-out and setting: next, `COC(=O)C1=C(C)NC(C)=C(C(=O)OCC(C)C)C1c1ccccc1[N+](=O)[O-]` (stereo unspecified): 32.2 µM (active).
